# PubChem BioAssay
# “And” between values parts separate entries of the source, which are not always exact repeats. Equal values may be shown once. The source made the active and inactive calls.
# Tests used:
# [1] = test system: PRMT1 (protein arginine N-methyltransferase 1); test: small molecules binding arginine methyltransferase PRMT1 – biochemical, small-molecule microarray, 635 nm fluorescence, primary screen (AID 1088); conditions: higher = more signal;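 also: binding of Prmt1 protein to compounds spotted on small-molecule microarray slides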
# [2] = growth effects on S. cerevisiae YJM789 – YJM789 clinical isolate, OD600, 24 h, basal, primary screen (AID 1089); conditions: higher = more signal, called active from +8 up or from −8 down;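 also: growth of clinical yeast isolate S. cerevisiae YJM 789 seeded 1000 cells per well; test concentration not given here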
# [3] = S. pombe growth modifiers, basal conditions – strain 972, OD600, 24 h, no modulator, primary screen (AID 1090);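 also: basal condition with compound alone and no growth modifier present; test concentration not given here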; conditions: S. pombe 972 growth, higher = more signal, called active from +8 up or from −8 down
# [4] = budding yeast growth modifiers under rapamycin – strain BY4716, OD600, 96 h, primary screen (AID 1091); also: test concentration not given here; conditions: S. cerevisiae BY4716 + rapamycin, higher = more signal, called active from +8 up or from −8 down
# [5] = target: Torsin-1A-interacting protein 2 (Homo sapiens) (UniProt Q8NFQ8); test: small molecules binding lysate-expressed LULL1 – cell lysate, human LULL1 lysate, 635/667 nm fluorescence, primary screen (AID 1092); conditions: small-molecule microarray, hLULL1 lysate binding, 635 nm fluorescence; higher = more signal;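 also: probe is lysate of COS7 cells overexpressing human LULL1; score merges per-feature 667 nm fluorescence with signal-to-noise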
# Chain of Torsin-1A-interacting protein 2 (Homo sapiens) (Q8NFQ8 whole entry, looked up): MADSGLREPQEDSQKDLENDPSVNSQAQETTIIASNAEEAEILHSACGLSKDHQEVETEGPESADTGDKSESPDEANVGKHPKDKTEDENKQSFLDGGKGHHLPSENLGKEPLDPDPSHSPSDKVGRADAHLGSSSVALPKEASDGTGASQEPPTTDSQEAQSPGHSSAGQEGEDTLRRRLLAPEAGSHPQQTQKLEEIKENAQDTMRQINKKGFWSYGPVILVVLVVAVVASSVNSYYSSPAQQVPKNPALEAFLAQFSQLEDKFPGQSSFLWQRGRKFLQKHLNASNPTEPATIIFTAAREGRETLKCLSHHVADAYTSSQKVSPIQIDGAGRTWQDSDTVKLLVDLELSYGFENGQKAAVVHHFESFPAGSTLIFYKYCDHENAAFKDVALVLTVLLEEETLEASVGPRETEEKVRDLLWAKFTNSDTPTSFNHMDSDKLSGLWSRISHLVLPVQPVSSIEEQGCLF
# [6] = optical density change of DRC41 E. coli – strain DRC41, OD650, 24 h, E. coli filamentation project, primary screen (AID 1093);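 also: MC1000 strain lacking acrAB efflux and sulA so SOS filamentation is blocked; test concentration not given here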; conditions: E. coli DRC41 growth, higher = more signal, called active from +8 up or from −8 down
# [7] = probe aLefty2 binding to arrayed compounds – biochemical, biotinylated probe, 635/667 nm fluorescence, primary screen (AID 1094); conditions: small-molecule microarray, higher = more signal;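 also: score merges spot fluorescence near 667 nm with spot signal-to-noise ratio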
# [8] = test system: Noggin (protein binding on small-molecule microarray); test: small molecules binding Noggin protein – biochemical, 635/667 nm fluorescence, primary screen (AID 1095); conditions: 635 nm fluorescence, higher = more signal;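 also: score merges 667 nm feature fluorescence with signal to noise over triplicate slides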
# [9] = target: Neurogenic locus notch homolog protein 3 (Homo sapiens) (UniProt Q9UM47); test: small molecules binding NOTCH3 protein – biochemical, 635/667 nm fluorescence, primary screen (AID 1096); conditions: small-molecule microarray, 635 nm fluorescence, higher = more signal
# Chain of Neurogenic locus notch homolog protein 3 (Homo sapiens) (Q9UM47 whole entry, looked up): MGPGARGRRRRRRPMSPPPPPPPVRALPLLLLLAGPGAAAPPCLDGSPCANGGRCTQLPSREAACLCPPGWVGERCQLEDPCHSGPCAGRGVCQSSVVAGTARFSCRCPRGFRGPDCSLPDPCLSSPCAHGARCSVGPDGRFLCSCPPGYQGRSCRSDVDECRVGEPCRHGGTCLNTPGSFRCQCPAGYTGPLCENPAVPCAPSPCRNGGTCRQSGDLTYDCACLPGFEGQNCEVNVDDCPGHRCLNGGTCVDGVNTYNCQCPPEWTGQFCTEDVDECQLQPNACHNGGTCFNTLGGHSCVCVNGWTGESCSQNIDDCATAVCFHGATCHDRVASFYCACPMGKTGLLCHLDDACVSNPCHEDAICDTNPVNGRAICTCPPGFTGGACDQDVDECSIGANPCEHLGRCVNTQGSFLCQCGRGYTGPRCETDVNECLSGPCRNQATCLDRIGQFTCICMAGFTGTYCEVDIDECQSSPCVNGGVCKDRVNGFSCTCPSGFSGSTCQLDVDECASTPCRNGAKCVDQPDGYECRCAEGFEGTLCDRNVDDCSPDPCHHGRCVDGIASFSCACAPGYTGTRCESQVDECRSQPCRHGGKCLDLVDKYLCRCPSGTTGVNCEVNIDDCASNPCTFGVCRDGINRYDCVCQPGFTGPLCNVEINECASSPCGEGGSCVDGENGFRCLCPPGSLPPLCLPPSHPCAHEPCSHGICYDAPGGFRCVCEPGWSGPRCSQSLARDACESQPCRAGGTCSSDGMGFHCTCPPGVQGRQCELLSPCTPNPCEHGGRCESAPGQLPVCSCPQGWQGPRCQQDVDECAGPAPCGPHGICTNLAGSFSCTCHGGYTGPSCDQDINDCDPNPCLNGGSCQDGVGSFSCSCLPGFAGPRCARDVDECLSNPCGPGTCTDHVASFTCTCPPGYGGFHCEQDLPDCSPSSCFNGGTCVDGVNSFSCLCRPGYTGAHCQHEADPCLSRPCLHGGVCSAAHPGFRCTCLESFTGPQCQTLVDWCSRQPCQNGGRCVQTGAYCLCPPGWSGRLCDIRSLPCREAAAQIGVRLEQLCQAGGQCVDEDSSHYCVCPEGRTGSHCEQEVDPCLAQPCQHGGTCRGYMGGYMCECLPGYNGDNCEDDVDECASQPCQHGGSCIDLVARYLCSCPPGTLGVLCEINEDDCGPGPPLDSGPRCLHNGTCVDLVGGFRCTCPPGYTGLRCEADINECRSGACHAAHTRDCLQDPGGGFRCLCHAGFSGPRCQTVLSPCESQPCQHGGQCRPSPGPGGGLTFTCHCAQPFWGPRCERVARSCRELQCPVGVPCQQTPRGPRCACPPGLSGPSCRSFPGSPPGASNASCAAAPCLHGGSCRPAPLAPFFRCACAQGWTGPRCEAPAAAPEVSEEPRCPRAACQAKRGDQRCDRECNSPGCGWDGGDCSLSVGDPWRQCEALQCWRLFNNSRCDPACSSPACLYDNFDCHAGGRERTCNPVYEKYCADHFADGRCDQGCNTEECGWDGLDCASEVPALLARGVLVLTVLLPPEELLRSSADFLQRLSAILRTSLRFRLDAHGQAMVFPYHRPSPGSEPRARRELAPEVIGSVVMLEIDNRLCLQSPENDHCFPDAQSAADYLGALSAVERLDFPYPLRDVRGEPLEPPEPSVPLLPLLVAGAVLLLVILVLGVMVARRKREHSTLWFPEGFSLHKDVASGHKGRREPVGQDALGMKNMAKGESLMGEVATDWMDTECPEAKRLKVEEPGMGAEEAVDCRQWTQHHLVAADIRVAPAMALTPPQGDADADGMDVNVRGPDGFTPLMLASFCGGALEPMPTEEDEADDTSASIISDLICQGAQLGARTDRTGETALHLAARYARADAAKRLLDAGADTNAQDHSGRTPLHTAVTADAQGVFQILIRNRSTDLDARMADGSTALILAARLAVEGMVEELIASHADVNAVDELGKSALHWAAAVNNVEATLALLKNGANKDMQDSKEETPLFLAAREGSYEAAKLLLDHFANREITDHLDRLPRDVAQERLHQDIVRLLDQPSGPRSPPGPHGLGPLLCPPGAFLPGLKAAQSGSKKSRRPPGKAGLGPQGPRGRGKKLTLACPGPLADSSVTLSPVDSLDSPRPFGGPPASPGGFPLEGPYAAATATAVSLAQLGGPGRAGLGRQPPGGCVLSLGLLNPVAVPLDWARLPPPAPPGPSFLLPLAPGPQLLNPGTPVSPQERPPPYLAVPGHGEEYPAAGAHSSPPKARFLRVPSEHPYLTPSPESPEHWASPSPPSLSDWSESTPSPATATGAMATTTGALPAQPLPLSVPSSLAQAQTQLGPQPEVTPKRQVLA
# [10] = probe aEGFR binding to arrayed compounds – biochemical, biotinylated probe, 635/667 nm fluorescence, primary screen (AID 1097); conditions: small-molecule microarray, higher = more signal;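 also: probe is a biotinylated anti-EGFR antibody binding compounds printed on slides; score combines fluorescence near 667 nm and signal to noise of each spot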
# [11] = test system: Plasmodium falciparum Sir2 (PF13_0152, Sir2A); test: Plasmodium falciparum Sir2A binding compounds – biochemical, small-molecule microarray, 635 nm fluorescence, primary screen (AID 1098); conditions: fluorescence 635 nm, higher = more signal;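 also: score merges spot fluorescence intensity with its signal-to-noise ratio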
# [12] = probe aDKK1 binding to arrayed compounds – biochemical, biotinylated probe, 635/667 nm fluorescence, primary screen (AID 1099); conditions: small-molecule microarray, higher = more signal;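 also: score merges 667nm spot fluorescence with signal to noise across triplicate slides; reference of the scale not given here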
# [13] = probe aCHRDL2 binding to arrayed compounds – biochemical, biotinylated probe, 635/667 nm fluorescence, primary screen (AID 1100); conditions: small-molecule microarray, higher = more signal
# [14] = change in splice reporter luminescence, either direction, cell-based, HEK293, spliceosome inhibition project, primary screen (AID 1101); conditions: HEK293 splicing luciferase reporter, 24 h, higher = more signal, called active from +8 up or from −8 down;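 also: HEK293 cells carrying a splicing-competent luciferase reporter gene; test concentration not given here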
# [15] = target: Fibroblast growth factor 10 (Homo sapiens) (UniProt O15520); test: compounds binding fibroblast growth factor 10 – biochemical, small-molecule microarray, 635 nm fluorescence, primary screen (AID 1102); conditions: FGF10 binding, fluorescence 635 nm, higher = more signal
# Chain of Fibroblast growth factor 10 (Homo sapiens) (O15520 whole entry, looked up): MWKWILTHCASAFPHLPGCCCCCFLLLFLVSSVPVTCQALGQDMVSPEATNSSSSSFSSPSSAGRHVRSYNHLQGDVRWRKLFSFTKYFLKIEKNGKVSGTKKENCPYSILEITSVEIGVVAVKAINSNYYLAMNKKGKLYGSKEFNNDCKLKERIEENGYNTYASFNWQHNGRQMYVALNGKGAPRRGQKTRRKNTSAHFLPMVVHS
# [16] = test system: glycogen synthase kinase-3 (GSK3A per assay name; protocol says GSK3B); test: compounds binding glycogen synthase kinase-3 – biochemical, small-molecule microarray, 635 nm fluorescence, GSK3A, primary screen (AID 1103); conditions: fluorescence 635 nm, higher = more signal; also: the record names both GSK3A and GSK3B
# [17] = target: Epidermal growth factor receptor (Homo sapiens) (UniProt P00533); test: compounds binding epidermal growth factor receptor – biochemical, small-molecule microarray, 635 nm fluorescence, primary screen (AID 1104); conditions: EGFR binding, higher = more signal;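 also: score merges 667 nm emission intensity with spot signal to noise over triplicate slides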
# Chain of Epidermal growth factor receptor (Homo sapiens) (P00533 whole entry, looked up): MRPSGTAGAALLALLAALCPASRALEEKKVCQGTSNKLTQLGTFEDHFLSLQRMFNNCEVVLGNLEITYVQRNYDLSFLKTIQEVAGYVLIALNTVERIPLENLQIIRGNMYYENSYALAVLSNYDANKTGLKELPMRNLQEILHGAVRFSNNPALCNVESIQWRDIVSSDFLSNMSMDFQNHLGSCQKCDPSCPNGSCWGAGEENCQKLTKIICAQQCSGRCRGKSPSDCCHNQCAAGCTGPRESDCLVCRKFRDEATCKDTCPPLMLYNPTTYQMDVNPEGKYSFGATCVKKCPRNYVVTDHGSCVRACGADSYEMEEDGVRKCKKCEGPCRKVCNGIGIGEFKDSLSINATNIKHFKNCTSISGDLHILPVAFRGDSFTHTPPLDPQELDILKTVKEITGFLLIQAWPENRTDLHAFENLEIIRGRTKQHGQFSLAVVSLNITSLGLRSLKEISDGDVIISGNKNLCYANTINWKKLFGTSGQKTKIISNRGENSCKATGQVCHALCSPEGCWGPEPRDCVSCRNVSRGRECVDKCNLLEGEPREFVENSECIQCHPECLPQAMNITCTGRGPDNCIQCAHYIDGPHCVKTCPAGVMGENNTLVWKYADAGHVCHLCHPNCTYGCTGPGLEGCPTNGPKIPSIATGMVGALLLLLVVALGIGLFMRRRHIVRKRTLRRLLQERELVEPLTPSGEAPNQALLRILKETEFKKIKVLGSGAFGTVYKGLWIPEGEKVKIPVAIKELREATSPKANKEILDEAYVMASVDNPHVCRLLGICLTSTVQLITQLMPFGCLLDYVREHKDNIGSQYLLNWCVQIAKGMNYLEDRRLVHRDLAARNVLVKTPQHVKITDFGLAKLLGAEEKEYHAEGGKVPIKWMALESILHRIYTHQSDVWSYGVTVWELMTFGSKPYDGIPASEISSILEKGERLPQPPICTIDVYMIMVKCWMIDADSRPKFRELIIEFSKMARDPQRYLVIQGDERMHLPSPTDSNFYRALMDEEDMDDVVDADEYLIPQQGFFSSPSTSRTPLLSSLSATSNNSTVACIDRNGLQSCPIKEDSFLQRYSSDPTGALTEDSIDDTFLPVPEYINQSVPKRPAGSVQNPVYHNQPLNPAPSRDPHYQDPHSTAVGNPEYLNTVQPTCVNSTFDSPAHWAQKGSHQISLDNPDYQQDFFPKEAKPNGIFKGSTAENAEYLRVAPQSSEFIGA
# [18] = target: Follistatin-related protein 3 (Homo sapiens) (UniProt O95633); test: compounds binding follistatin-related protein 3 – biochemical, small-molecule microarray, 635 nm fluorescence, primary screen (AID 1105); conditions: FSTL3 binding, higher = more signal;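 also: score merges emission near 667 nm and signal to noise per printed spot across three slides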
# Chain of Follistatin-related protein 3 (Homo sapiens) (O95633 whole entry, looked up): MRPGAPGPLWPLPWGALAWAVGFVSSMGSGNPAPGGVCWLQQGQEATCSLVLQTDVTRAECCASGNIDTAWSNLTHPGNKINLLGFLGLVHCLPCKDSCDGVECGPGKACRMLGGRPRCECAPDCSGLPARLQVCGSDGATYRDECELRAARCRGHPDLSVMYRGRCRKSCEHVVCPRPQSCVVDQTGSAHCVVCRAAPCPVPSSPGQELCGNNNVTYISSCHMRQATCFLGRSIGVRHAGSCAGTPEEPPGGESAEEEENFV
# [19] = target: Dickkopf-related protein 1 (Homo sapiens) (UniProt O94907); test: small molecules binding DKK1 protein – biochemical, small-molecule microarray, 635 nm fluorescence scan, primary screen (AID 1106); conditions: higher = more signal;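 also: score merges emission near 667 nm with signal to noise over three replicate slides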
# Chain of Dickkopf-related protein 1 (Homo sapiens) (O94907 whole entry, looked up): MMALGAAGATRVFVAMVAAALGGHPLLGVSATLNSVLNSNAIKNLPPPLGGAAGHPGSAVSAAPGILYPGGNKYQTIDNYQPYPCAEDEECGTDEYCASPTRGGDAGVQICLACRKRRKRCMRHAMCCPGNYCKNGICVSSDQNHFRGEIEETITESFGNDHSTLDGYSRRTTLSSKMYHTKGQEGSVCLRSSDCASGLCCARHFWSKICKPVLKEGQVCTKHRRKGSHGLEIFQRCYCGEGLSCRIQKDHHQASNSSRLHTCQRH
# [20] = test system: Inhibin beta A chain (activin A); test: small molecules binding activin A – biochemical, small-molecule microarray, 635 nm fluorescence scan, primary screen (AID 1107); conditions: INHBA, higher = more signal;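 also: mouse activin A protein probed at 4.33 µg/mL on printed slides; score merges bound-protein fluorescence near 667 nm with spot signal-to-noise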
Compound,composite z-score [1],z-score [2],z-score [3],z-score [4],composite z-score [5],z-score [6],composite z-score [7],composite z-score [8],composite z-score [9],composite z-score [10],composite z-score [11],composite z-score [12],composite z-score [13],z-score [14],composite z-score [15],composite z-score [16],composite z-score [17],composite z-score [18],composite z-score [19],composite z-score [20]
COC(=O)[C@@]1(Cc2ccccc2)[C@H]2c3cc(C(=O)N(C)C)n(C[C@H](O)CO)c3C[C@H]2CN1C(=O)c1ccccc1,-0.576 and -0.197,0.745 (inactive) and 0.53 (inactive),-0.421 (inactive) and 0.883 (inactive),0.565 (inactive) and 0.696 (inactive),3.69 and 2.3,-0.527 (inactive) and -0.856 (inactive),-0.052 and 0.0305,-0.634 and -0.737,-0.349 and -0.0109,-0.228 and 0.0395,0.544 and 0.831,0.781 and 0.66,0.761 and 1.21,-2.37 (inactive) and 1.46 (inactive),-0.397 and 0.483,-0.137 and -0.227,-0.647 and 0.374,-0.397 and 0.0048,-0.907 and -0.236,0.985 and 1.1
C[C@@H]1CC[C@@H](C(=O)O)N[C@H]1c1ccc(-c2ccco2)cc1,1.06,0.804 (inactive),-0.383 (inactive),-0.476 (inactive),0.534,-0.0778 (inactive),0.0331,1.26,0.945,-0.115,1.04,-0.187,-0.826,0.0295 (inactive),0.614,0.722,0.946,1.44,0.951,0.805
CCN1C(=O)[C@H]2[C@H]3[C@H](O)[C@H](O)CC(=NOC[C@@H](O)COCc4ccco4)[C@@H]3CC[C@H]2C1=O,1.4 and 0.727,0.686 (inactive) and 0.102 (inactive),0.315 (inactive) and 0.174 (inactive),1.29 (inactive) and 0.945 (inactive),-1.03 and 0.493,0.0584 (inactive) and -1.13 (inactive),-0.266 and -0.44,0.445 and -0.121,-0.365 and -0.32,0.0747 and -0.0413,0.449 and 1.11,0.439 and -0.572,-1.3 and -1.1,0.259 (inactive) and 0.403 (inactive),-0.397 and 0.588,0.823 and -0.198,1.28 and 0.0979,1.21 and -0.333,1.56 and 0.836,0.666 and -0.0006
COC(=O)CC=C[C@@H](C)[C@@H](CO)NS(=O)(=O)c1ccc(C)cc1,-0.0055 and 0.604,0.102 (inactive) and 0.479 (inactive),-0.178 (inactive) and -0.491 (inactive),0.218 (inactive) and -0.249 (inactive),0.0736 and 1.26,-0.0928 (inactive) and 0.0226 (inactive),-0.37 and -0.0533,0.598 and 0.856,-0.15 and 0.745,-0.118 and 0.0192,0.266 and 0.348,-0.393 and -0.371,-0.591 and -0.895,0.538 (inactive) and -0.445 (inactive),0.394 and 0.774,0.635 and 0.827,0.667 and 0.395,0.505 and 1.3,0.998 and 0.71,0.0232 and -0.0806
COCn1c2ccccc2c2nnc(C(C)=O)nc21,-0.217 and 0.724,-0.405 (inactive) and -0.362 (inactive),-0.267 (inactive) and -1.08 (inactive),-0.189 (inactive) and -0.135 (inactive),-0.0703 and 0.184,-0.35 (inactive) and -0.768 (inactive),-0.0702 and -0.0137,0.1 and 0.372,-0.007 and 0.307,-0.0398 and -0.123,-0.137 and 0.312,-0.228 and -0.221,-0.42 and -0.408,-0.592 (inactive) and -0.85 (inactive),0.529 and 0.182,-0.0671 and 0.0307,0.574 and 0.979,0.383 and 0.277,0.808 and 0.152,0.12 and 0.483
Cc1ccc(S(=O)(=O)N[C@@H]2COC(=O)CC=C[C@@H](C)[C@@H]3C=C[C@H](O)[C@@H](COC(=O)CC=C[C@H]2C)O3)cc1,0.438 and 0.385,-0.147 (inactive) and -0.184 (inactive),-0.349 (inactive) and -0.549 (inactive),-0.564 (inactive) and -0.784 (inactive),-0.0372 and -0.0592,0.651 (inactive) and -0.667 (inactive),-0.185 and -0.162,0.902 and 0.305,-0.0571 and 0.584,-0.072 and -0.112,0.527 and 0.241,-0.553 and -0.331,-1.15 and -0.466,-0.371 (inactive) and -1.35 (inactive),0.606 and 0.174,0.126 and 0.233,0.884 and 0.383,1.08 and 0.451,1.13 and 0.389,1.03 and -0.134
COC(=O)C1=C(C)N(Cc2ccccc2)C2=C3C(=O)CCC[C@@H]3[C@@](O)(C(=O)OC)C(=O)N2[C@@H]1c1ccccc1,0.749 and -0.121,0.494 (inactive) and -0.978 (inactive),-1.66 (inactive) and -4.18 (inactive),-2.01 (inactive) and -2.52 (inactive),0.0102 and 0.0556,0.821 (inactive) and 0.754 (inactive),0.182 and -0.0863,0.637 and 0.433,0.602 and -0.239,-0.177 and 0.108,0.464 and -0.773,0.0021 and -0.0015,-0.334 and -0.299,0.732 (inactive) and -1.28 (inactive),0.887 and 0.389,0.379 and 0.224,0.459 and 0.433,0.843 and 0.284,0.641 and 0.516,0.177 and 0.506
C[N+](C)(C)CCCCNC(=O)[C@@H]1C[C@@H]2C(=O)N[C@@H](CCCC[N+](C)(C)C)C(=O)N2[C@@H]1c1cccc(OCCO)c1,1.53 and 0.995,1.27 (inactive) and 0.389 (inactive),-0.352 (inactive) and -0.297 (inactive),-0.483 (inactive) and -1.92 (inactive),0.864 and 2.09,0.616 (inactive) and 0.374 (inactive),0.387 and 0.268,2.03 and 1.71,1.05 and 1.09,0.399 and 0.56,1.03 and 0.616,0.0631 and 0.217,-0.0665 and 0.574,-0.21 (inactive) and 0.129 (inactive),1.51 and 1.4,1.35 and 0.785,1.33 and 0.0943,1.5 and 1.33,2.14 and 1.67,0.804 and -0.833
C[N+](C)(C)CCCCNC(=O)[C@H]1C[C@H]2C(=O)N[C@@H](CCCC[N+](C)(C)C)C(=O)N2[C@H]1c1cccc(OCCO)c1,1.04 and 1.57,-0.604 (inactive) and -0.504 (inactive),-0.0107 (inactive) and -0.805 (inactive),-1.88 (inactive) and -1.81 (inactive),2.58 and 1.78,-0.351 (inactive) and -0.201 (inactive),-0.121 and -0.0153,1.89 and 1.75,0.914 and 1.1,0.0614 and 0.22,1.82 and 1.11,-0.171 and 0.256,-0.537 and -0.421,0.00747 (inactive) and -0.387 (inactive),1.51 and 1.39,0.0299 and 1.1,0.622 and 1.27,1.45 and 1.51,1.44 and 1.81,0.282 and 0.696
CCOC(=O)[C@H](Cc1ccccc1)NC(=O)CCC1CC(OC(=O)NCc2cccc3ccccc23)CC2(CCCC(COC(=O)NCCCN3CCCC3=O)O2)O1 (stereo not given in full),1.21,-1.18 (inactive),0.134 (inactive),-0.896 (inactive),2.01,-0.288 (inactive),-0.148,0.692,1.01,-0.0578,0.513,-0.104,-0.517,-1.09 (inactive),0.447,0.901,0.405,0.804,0.866,-0.0698
C=CCN(Cc1ccccc1)C(=O)C1N(c2ccc(CCO)cc2)C(=O)C2C(C(=O)O)C3C=CC21O3 (stereo not given),-1.64 and -0.655,0.774 (inactive) and -0.721 (inactive),-0.455 (inactive) and 0.116 (inactive),0.599 (inactive) and -1.29 (inactive),-0.933 and -1.02,1.12 (inactive) and 2.04 (inactive),0.0395 and 0.0834,-2.88 and -1.99,-1.35 and -1.12,-0.418 and -0.305,0.808 and 1.9,0.433 and -0.26,1.08 and 1.01,-0.426 (inactive) and -0.139 (inactive),-1.98 and -2.13,-1.13 and -1,-1.69 and -2.44,-3.03 and -1.19,-2.7 and -3.74,-3.78 and -3.04
C#CCCCON=C1C[C@@H](O)[C@@H](O)[C@@H]2[C@@H]3C(=O)N(C4CCCCC4)C(=O)[C@@H]3CC[C@H]12,0.589,-0.177 (inactive),-0.539 (inactive),-0.193 (inactive),1,0.318 (inactive),0.0103,0.417,0.71,-0.0842,0.72,0.149,-0.0642,-0.285 (inactive),0.402,0.355,0.217,0.348,0.0938,0.24
C=CCN(CCCC)C(=O)C(c1cccs1)N(C(=O)/C=C\C(=O)O)c1ccc(CCO)cc1 (stereo not given),-1.13 and -0.631,-0.924 (inactive) and 0.0434 (inactive),-0.13 (inactive) and -0.354 (inactive),0.161 (inactive) and 0.541 (inactive),0.413 and 0.484,0.0144 (inactive) and -0.312 (inactive),0.0113 and -0.145,-2.58 and -3.71,-1.26 and -0.946,-0.315 and -0.346,-0.292 and 0.315,0.219 and -0.11,0.864 and 1.06,0.243 (inactive) and -0.284 (inactive),-1.34 and -1.59,-1.58 and -1.35,-1.11 and -2.45,-0.963 and -2.14,-1.99 and -4.28,-1.22 and -1.99
